Results reported in PubChem BioAssay AID651601 (Sanford-Burnham Center for Chemical Genomics, 2012).
The source made the active and inactive calls.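 Rule for the calls: active = CXCR6 mean IC50 below 15 µM, and neither CCR6 nor CXCR5 mean IC50 under five times that; inactive = the rest.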

Target: C-C chemokine receptor type 6 (Homo sapiens) (UniProt P51684)
Test: chemokine receptor panel antagonism: CCR6, CXCR5, CXCR6, profiling panel, selectivity assay for CXCR6 antagonist project, cell-based, CHO-K1 PathHunter beta-arrestin, luminescence (AID 651601)
Settings: antagonist mode, mean of runs

Chain of C-C chemokine receptor type 6 (Homo sapiens) (P51684 whole entry, looked up): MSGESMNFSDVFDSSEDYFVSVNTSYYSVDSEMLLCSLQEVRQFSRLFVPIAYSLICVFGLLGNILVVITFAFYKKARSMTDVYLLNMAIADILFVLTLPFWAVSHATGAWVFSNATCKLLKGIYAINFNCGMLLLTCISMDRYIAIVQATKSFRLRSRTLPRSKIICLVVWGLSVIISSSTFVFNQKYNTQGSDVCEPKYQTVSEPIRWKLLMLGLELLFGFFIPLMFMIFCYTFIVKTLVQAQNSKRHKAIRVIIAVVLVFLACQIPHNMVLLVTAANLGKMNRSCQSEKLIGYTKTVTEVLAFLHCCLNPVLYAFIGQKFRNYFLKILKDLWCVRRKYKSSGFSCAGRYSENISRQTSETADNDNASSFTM

outcome, inactive:
COc1cccc(C(=O)NC2CC3CCCC(C2)N3CC(=O)Nc2ccc(N(C)C)cc2)c1 (stereo unspecified)
COc1cccc(C(=O)NC2CC3CCCC(C2)N3CC(=O)Nc2ccccc2C(F)(F)F)c1 (stereo unspecified)
O=C(CN1C2CCCC1CC(NC(=O)c1ccccc1)C2)Nc1ccccc1C(F)(F)F (stereo unspecified)
CN(C)c1ccc(NC(=O)CN2C3CCCC2CC(NC(=O)c2ccccc2)C3)cc1 (stereo unspecified)
O=C(CN1C2CCCC1CC(NC(=O)c1ccccc1)C2)Nc1ccccc1 (stereo unspecified)
COc1cc(C(=O)NC2CC3CCCC(C2)N3CC(=O)Nc2ccccc2)cc(OC)c1OC (stereo unspecified)
